Assay results as given in PubChem BioAssay (NCI).
Compounds without any hit were thinned out: in the full panel of roughly 83,000, 20% have a hit.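 Cells were grown in 96-well plates and exposed to the test compound at a single concentration for 48 hours; results are reported as percent growth, with values below 10 considered active.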 Unmarked numbers belong to inactive results. The source made the active and inactive calls.

How the values were obtained:
Assay in all cases: NCI-60 one-dose screen, 48 h (100 = growth as untreated, 0 = no growth, -100 = all killed)
Conditions in all cases: 10 µM
K-562 leukemia = system: K-562 leukemia
MALME-3M melanoma = system: MALME-3M melanoma
MDA-MB-231 breast = system: MDA-MB-231 breast
RXF 393 renal = system: RXF 393 renal
SF-268 CNS = system: SF-268 CNS
SF-295 CNS = system: SF-295 CNS
SF-539 CNS = system: SF-539 CNS
UACC-257 melanoma = system: UACC-257 melanoma
M14 melanoma = system: M14 melanoma
HCT-15 colon = system: HCT-15 colon

| SMILES | growth (K-562 leukemia) | growth (MALME-3M melanoma) | growth (MDA-MB-231 breast) | growth (RXF 393 renal) | growth (SF-268 CNS) | growth (SF-295 CNS) | growth (SF-539 CNS) | growth (UACC-257 melanoma) | growth (M14 melanoma) | growth (HCT-15 colon) |
| --- | --- | --- | --- | --- | --- | --- | --- | --- | --- | --- |
| CN(C)c1ccc(/C=C/C=N/NC(=O)c2cc(O)c(O)c(O)c2)cc1 | 27.1% | 88.9% | 85.4% | 99.4% | 94.6% | 103% | 89.8% | 92.8% | 96.9% | 94.2% |
| CCCCCCN(CCCCCC)CC(O)c1ccc2c3c(cccc13)CC2 (stereo not given) | 46.2% | 71.7% | 72.9% | 67.2% | 76.4% | 49.4% | 70% | 67.9% | 28.2% | 44.2% |
| O=C(Nc1cccc(-n2cc(-c3ccncc3)c(-c3cc(O)cc(Cl)c3)n2)c1)c1ccc(N2CCOCC2)c(C(F)(F)F)c1 | -15.5% (active) | -26.9% (active) | -48% (active) | -45.6% (active) | 52.7% | -35.4% (active) | 2.4% (active) | 9.38% (active) | -20.7% (active) | 6.25% (active) |
| C/C(N)=C(\C#N)C(=O)c1ccccc1 | 109% | 90.5% | 121% | 97.5% | 110% | 94.1% | 103% | 88% | 110% | 98.2% |
| COc1ccc(/C=C/C(C)=N/OCC(=O)O)cc1 | 99.9% | 96.7% | 120% | 101% | 107% | 100% | 101% | 112% | 100% | 102% |
| CS(=O)(=O)Nc1cccc(-c2cc(-c3ccccc3Cl)c(C#N)c(N)n2)c1 | 14.1% | 24.8% | 49.1% | 6.08% (active) | 49.2% | 7.3% (active) | -14.4% (active) | 74.3% | 23.4% | 30.1% |
| CCOC(=O)C(=Cc1ccc(Br)cc1)C(=O)OCC | 0.625% (active) | -49.5% (active) | 4.72% (active) | -75% (active) | -6.93% (active) | 38.3% | 8.53% (active) | -37.8% (active) | -22% (active) | -42.1% (active) |
| CN(Cc1ccccc1)Cc1ccc([N+](=O)[O-])cc1I | 91.7% | 84% | 101% | 88.2% | 98% | 104% | 100% | 103% | 102% | 92.2% |
| O=[P@@]1(c2ccccc2)O[C@H](COCc2ccccc2)[C@@H](OCc2ccccc2)[C@H](OCc2ccccc2)[C@H]1O | 93.9% | 109% | 73.2% | 50% | 43.6% | -24.9% (active) | 58.1% | 88.4% | 102% | 94.2% |
| COc1cccc(NC(=O)c2sc3nc4c(cc3c2N)C(O)CCC4)c1 (stereo not given) | 7.8% (active) | 81.3% | 23.9% | -0.406% (active) | 30.6% | 5.44% (active) | -17.6% (active) | 55% | 11.8% | 19.4% |
| COc1ccc2c(c1)O/C(=C\c1ncc([N+](=O)[O-])n1C)C2=O | 1.57% (active) | -65.6% (active) | -10.3% (active) | -72% (active) | -17.6% (active) | -34.6% (active) | -60.9% (active) | -57% (active) | -54.6% (active) | 2.5% (active) |
| O=C1/C(=C\c2ccc(Br)cc2)CN(C(=O)c2ccccc2F)C/C1=C\c1ccc(Br)cc1 | 1.26% (active) | -2.95% (active) | -4.72% (active) | -76.6% (active) | 4.14% (active) | -19.9% (active) | 3.38% (active) | 30.6% | -47.8% (active) | 5.63% (active) |
| COc1ccc(-c2nn(-c3cccc(NC(=O)Nc4ccc(Cl)c(C(F)(F)F)c4)c3)cc2-c2ccncc2)cc1Cl | 15.4% | -8.87% (active) | 0.455% (active) | 19.3% | 31% | -2.09% (active) | -7.12% (active) | -7.89% (active) | 6.17% (active) | 16.3% |
| Cc1cn(C2CCCCO2)c(=O)nc1NO (stereo not given) | 101% | 137% | 106% | 119% | 103% | 106% | 96.1% | 106% | 113% | 100% |
| COC(=O)C1=NNC(=S)N(c2cc(C)[nH]n2)C(=O)C1 | 93.7% | 93.2% | 110% | 111% | 102% | 96.3% | 102% | 100% | 102% | 102% |
| CC/C(=C(/c1ccc(OCCN(C)C)cc1)c1ccc(OC(=O)CCCCC(=O)c2c(C)[nH]c(/C=C3\N=C(c4ccc[nH]4)C=C3OC)c2C)cc1)c1ccccc1 | 7.12% (active) | 39.5% | -17.5% (active) | 37.2% | 51.5% | 72.6% | 78.6% | 90.1% | -1.63% (active) | 27.1% |
| COc1cc(-c2cc(-c3cc4c([nH]c5ccccc54)c(-c4cc(OC)c(OC)c(OC)c4)n3)cc(-c3ccccc3)n2)cc(OC)c1OC | 16.7% | 58.3% | 45.6% | 72.6% | 78.7% | 26.8% | 66% | 89% | 50.9% | 51.6% |
| O=C(O)CCCCSc1ncnc2nc[nH]c12 | 102% | 96.2% | 113% | 105% | 98.9% | 101% | 102% | 99.6% | 103% | 102% |
| Nc1nc(N=Nc2ccc(O)cc2)cc(=O)[nH]1 | 106% | 96.4% | 98.7% | 74.4% | 111% | 94.9% | 96.6% | 112% | 101% | 101% |
| c1ccc(CSc2nnc3c4c5c(sc4nc(-c4cccnc4)n23)CCCCCC5)cc1 | 21.7% | 16.2% | 71.4% | 83.3% | 57% | 45.1% | 79.7% | 35% | 45% | 94.2% |
| COc1cc(C(=O)/C=C/c2cc(-c3cc(OC)c(OC)c(OC)c3)n[nH]2)cc(OC)c1OC | 4.46% (active) | -56% (active) | 3.71% (active) | -84.3% (active) | 4.97% (active) | 135% | -56.2% (active) | -1.5% (active) | 6.7% (active) | 3.63% (active) |
| COc1ccc2c(c1)O/C(=C\c1ccc([N+](=O)[O-])o1)C2=O | 2.05% (active) | -37.1% (active) | 8.07% (active) | -74% (active) | -5.87% (active) | 9.85% (active) | -43.2% (active) | -13.1% (active) | -15.5% (active) | 2.39% (active) |
| O=C(Nc1cccc(-n2cc(-c3ccncc3)c(-c3cc(O)cc(Cl)c3)n2)c1)c1cc(C(F)(F)F)cc(C(F)(F)F)c1 | 20.4% | 61.7% | -34.6% (active) | -10.3% (active) | 69.4% | 15% | 75.5% | 71% | 24.5% | 30.1% |
| O=C1/C(=C\c2ccc(F)cc2)CN(C(=O)c2ccccc2F)C/C1=C\c1ccc(F)cc1 | -0.921% (active) | -55.2% (active) | -38.7% (active) | -83.2% (active) | 0.452% (active) | -30.7% (active) | 0.221% (active) | -28.2% (active) | -48.4% (active) | -16.3% (active) |
| CC(C)C[C@H](NC(=O)[C@H](Cc1cccc2ccccc12)NS(=O)(=O)c1cccc2cccnc12)B(O)O | -17.7% (active) | -76.9% (active) | -4.94% (active) | 15.9% | 0.092% (active) | -70.5% (active) | -34.1% (active) | 15.4% | -47.4% (active) | -65.8% (active) |
| N#CCCN1C/C(=C/c2ccc(Br)cc2)C(=O)/C(=C/c2ccc(Br)cc2)C1 | 3.42% (active) | -48.4% (active) | -39.4% (active) | -89.1% (active) | -36.2% (active) | -20.2% (active) | -55.1% (active) | -33.5% (active) | -55.1% (active) | 0.513% (active) |
| COc1cc(NC(=O)CCSc2nc3ccc(C)cc3c(=O)n2Cc2ccccc2)cc(OC)c1OC | 78% | 33.8% | 52.5% | 36.4% | 40.4% | 59.4% | 33.5% | 57.1% | 87.4% | 76.5% |
